Screening results as filed in PubChem.
Rows were chosen to be rich in hits. Some 1.1% of all compounds tested hit in one or more screens of this group.
NR2F2 inh: blocks human COUP-TFII nuclear receptor; inhibition, % at 8.6 µM; AID 686940; HEK293T NGFI-A luciferase reporter, luminescence; 370,000 tested, 0.7% active;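 active = inhibition above a per-plate cutoff, mean inhibition of test wells between control levels plus 3 SD, cut at about 38% in these data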;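 also: cells cotransfected with COUP-TFII expression vector driving the NGFI-A reporter; 0% = median of COUP-TF2 test wells and 100% = reporter-only cells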
Target sequence (P24468 whole entry, looked up): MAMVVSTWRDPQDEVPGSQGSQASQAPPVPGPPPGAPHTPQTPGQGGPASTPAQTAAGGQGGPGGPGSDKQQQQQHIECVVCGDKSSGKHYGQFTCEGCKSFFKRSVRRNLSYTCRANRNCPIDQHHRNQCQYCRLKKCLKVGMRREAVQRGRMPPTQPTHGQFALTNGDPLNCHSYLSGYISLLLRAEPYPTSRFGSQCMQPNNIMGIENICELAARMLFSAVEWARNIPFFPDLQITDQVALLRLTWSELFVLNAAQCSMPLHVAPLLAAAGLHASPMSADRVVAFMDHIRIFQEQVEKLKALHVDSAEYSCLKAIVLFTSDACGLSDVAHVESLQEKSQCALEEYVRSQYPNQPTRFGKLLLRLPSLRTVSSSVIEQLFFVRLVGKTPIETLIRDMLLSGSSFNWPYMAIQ
NCOA3 inh: human NCOA3 inhibition. HEK293 GAL4-SRC3 luciferase reporter, luminescence. AID 588352. inhibition, % at 3.6 µM. Q9Y6Q9. 360,000 tested, 0.17% active;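 active = inhibition above a per-campaign cutoff, the mean of all compounds plus 3 SD, cut at about 60% in these data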;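 also: 0% = DMSO-treated cells and 100% = gossypol-treated cells at 36 µM; higher means less SRC3-driven luciferase light from the GAL4 reporter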
LRH-1 inv ag: inverse agonists of human LRH-1 (NR5A2) | O00482 | HEK293T StAR-luciferase reporter, LRH-1 transfected, 24 h | inhibition, % at 3.6 µM | 360,000 tested, 0.13% active;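 active = inhibition above the mean inhibition of all tested compounds plus 3 SD, cut at about 73% in these data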;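 also: 0% = DMSO wells and 100% = reporter-only cells lacking LRH-1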
GalR3 antagonist: blocks the human galanin receptor 3. AID 651719. inhibition, % at 3 µM. 360,000 tested, 0.44% active. HEK293 GalR3-CNG cAMP membrane potential fluorescence; galR3 body fused to GalR1 C-terminus. O60755;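 active = inhibition above the screen-wide average plus 3 SD, cut at about 13% in these data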;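 also: forskolin and galanin both at EC90 stimulate the cells; cAMP rise reported by CNG channel membrane potential dye signal; 0% = forskolin plus galanin with DMSO and 100% = forskolin alone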
Target sequence (O60755 1-299 limits assumed): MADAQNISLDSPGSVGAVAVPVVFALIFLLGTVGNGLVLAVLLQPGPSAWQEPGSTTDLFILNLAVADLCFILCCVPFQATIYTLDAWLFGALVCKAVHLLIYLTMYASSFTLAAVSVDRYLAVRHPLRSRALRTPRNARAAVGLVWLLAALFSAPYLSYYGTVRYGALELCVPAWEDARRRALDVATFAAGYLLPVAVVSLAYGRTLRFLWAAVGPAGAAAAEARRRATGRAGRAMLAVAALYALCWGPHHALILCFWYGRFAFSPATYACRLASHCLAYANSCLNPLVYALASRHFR
NCOA1 inh: inhibitors of human steroid receptor coactivator 1 (SRC1); Q15788; HEK293 GAL4-SRC1 luciferase reporter, luminescence; inhibition, % at 3.6 µM; 360,000 tested, 0.12% active;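 active = inhibition above the campaign mean plus 3 SD, with each screening campaign given its own cutoff, cut at about 60% in these data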;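 also: 0% = DMSO treated cells and 100% = gossypol at 36 µM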
SRC2 inh: inhibits human steroid receptor coactivator 2; Q15596; HEK293 GAL4-SRC2 luciferase reporter, luminescence; inhibition, % at 9 µM; 370,000 tested, 0.17% active;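 active = inhibition above the mean inhibition of all tested compounds plus 3 SD, set per campaign, cut at about 52% in these data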;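 also: 0% = DMSO treated cells and 100% = cells given Gossypol at 36 µM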
GalR3 conf: GalR3 (human) antagonism, confirmation. AID 652245. shares compounds with GalR3 antagonist. 1,600 tested, 59% active. HEK293 GalR3 CNG cAMP biosensor, membrane potential fluorescence; galR3 fused to GalR1 carboxy tail; challenged with forskolin and galanin at EC90. inhibition, % at 3 µM;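 active = inhibition above the primary screen's cutoff, the mean inhibition of all screened compounds plus 3 SD, cut at about 13% in these data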;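 also: 0% = forskolin plus galanin and 100% = forskolin alone with DMSO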
HEK-CNG parental: counter-screen for GalR3 antagonists: nonspecific agonists in parental HEK-CNG cells; activation, % at 3 µM; 1,600 tested, 10% active; AID 652268; HEK293-CNG parental cells, cAMP membrane potential fluorescence; normalised: DMSO wells 0%, forskolin wells 100%; shares compounds with GalR3 antagonist; in the data active = activation above about 1.3%
VP16 Luc counter: counter-screen for COUP-TFII antagonists: inhibitors of VP16; AID 687007; HEK293 Gal4-VP16 luciferase reporter, luminescence; shares compounds with NR2F2 inh; 2,500 tested, 25% active; inhibition, % at 8.5 µM; in the data active = inhibition above about 13%
NR2F2 inh conf: COUP-TFII (NR2F2) inhibition, confirmation assay | shares compounds with NR2F2 inh | HEK293 NGFI-A luciferase reporter, luminescence | inhibition, % at 8.5 µM | 2,500 tested, 45% active | AID 687008;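 active = mean inhibition over three repeats above a set limit taken from the earlier primary screen, cut at about 38% in these data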;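 also: 100% = cells given the luciferase reporter alone without the COUP-TF2 vector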
The depositor's hits bear a star; . = not tested or not shown; ! = not active in a repeat.

SMILES | NR2F2 inh | NCOA3 inh | LRH-1 inv ag | GalR3 antagonist | NCOA1 inh | SRC2 inh | VP16 Luc counter | NR2F2 inh conf | others
O=C(Cn1nc(-c2ccccc2)c2ccccc21)Oc1ccccc1 | 14.1 | . | . | . | . | . | . | .
C[C@@H]1CN([C@@H](C)CO)C(=O)c2cc(Br)cnc2O[C@@H]1CN(C)C(=O)c1ccc(F)cc1 | -12.0 | . | . | -3.8 | . | 12.4 | . | .
Nc1nc(N)nc(-c2cc([N+](=O)[O-])ccc2O)n1 | 12.2 | -2.8 | 5.0 | -1.1 | 11.6 | -15.8 | . | .
FC(F)Oc1ccc(-c2c[n+]3c(n2-c2ccccc2)CCCCC3)cc1 | -21.3 | 13.4 | -2.1 | -3.0 | 5.3 | 11.2 | . | .
O=C(Nc1ccc(S(=O)(=O)N2CCCC2)cc1)c1ccc(CN2CCc3ccccc3C2)cc1 | 76.7* | 52.7 | 59.6 | 95.9* | 31.8 | 9.8 | -0.3 | 70.9* | GalR3 conf=104.8*;HEK-CNG parental=-0.7
COc1ccc(C(=O)N2CCC2(C)C(=O)O)cc1F (stereo not drawn) | -2.2 | 1.4 | -5.1 | -2.8 | 4.0 | 9.6 | . | .
CCC[C@H]1[C@@H](OC(=O)N2CCN(c3ccccc3)CC2)CC[C@@]23CCCN2C(=O)CCC[C@@H]13 | -2.8 | . | . | . | . | . | . | .
COc1ccc(NC(=O)N2CCc3cc(OC)c(OC)cc3C2)cc1 | -0.9 | 17.3 | -7.8 | -7.2 | 2.9 | -0.1 | . | .
COc1ccccc1-n1c(-c2ccccc2)c[n+]2c1CCc1ccccc1-2 | 70.6* | 74.0*! | 66.1 | 52.8* | 50.7 | 6.2 | 18.5*! | 63.2* | GalR3 conf=67.9*!;HEK-CNG parental=1.6*
CCN(C1CCCCC1)S(=O)(=O)c1ccc(S(=O)(=O)NCc2ccncc2)cc1 | 54.7* | 6.7 | 22.4 | 16.0* | 9.6 | 2.2 | 0.6 | 31.9 | GalR3 conf=48.9*;HEK-CNG parental=-0.6
Cc1ccccc1N=Nc1ccc(O)c2ncccc12 | -12.9 | 7.0 | 4.4 | -4.8 | 12.4 | -1.9 | . | .
CC(C)(C)c1ccc(Oc2ccc(NC(=O)c3ccco3)cn2)cc1 | 42.9* | 31.7 | -7.1 | -5.5 | -1.9 | 40.8 | 29.4* | 59.2*
CN(C)S(=O)(=O)N1CCC(Oc2cccc(C(=O)NC3CCCCCC3)c2)CC1 | 63.3* | 10.7 | 39.2 | 28.9* | 18.2 | 23.8 | 4.9 | 66.3* | GalR3 conf=99.9*;HEK-CNG parental=-0.3
CCOC(=O)c1cnc(-n2nc(C)cc2C)nc1NCCc1ccccc1 | 48.0* | 24.7 | 2.2 | 2.6 | 11.4 | 1.8 | -12.2 | 10.3
COC(=O)[C@]12C[C@H](CC(=O)NCc3cccs3)C(=O)N(Cc3ccco3)C1=C[C@H](C(C)(C)C)O[C@@H]2C | -8.0 | . | . | . | . | -42.9 | . | .
COc1ccc(C(=O)N2CCCC(N3CCN(c4ccccc4OC)CC3)C2)c(OC)n1 (stereo not drawn) | -3.9 | 0.3 | 0.1 | . | 4.2 | 13.4 | . | . | GalR3 conf=3.0;HEK-CNG parental=-0.1
COC(=O)C1CCCCN1C(=O)c1cc(COc2cccc3cnccc23)on1 (stereo not drawn) | 61.4* | 27.9 | 25.2 | 106.2* | 25.9 | 24.7 | 0.4 | 59.5* | GalR3 conf=107.0*;HEK-CNG parental=-0.2
CCOC(=O)c1cnc(-n2nc(C)cc2C)nc1NC | -10.8 | -7.7 | -4.5 | -4.7 | -19.9 | -1.3 | . | .
CC(CC(=O)Nc1ccc(Cl)c(S(=O)(=O)N2CCOCC2)c1)c1ccccc1 (stereo not drawn) | 63.0* | 17.5 | 22.1 | 96.0* | 28.7 | 29.1 | 3.5 | 51.3* | GalR3 conf=120.3*;HEK-CNG parental=-0.8
c1cc2c(cc1CN1CCN(C3CCCCCC3)CC1)OCO2 | -20.3 | 3.2 | -9.7 | -11.5 | -21.4 | 8.2 | . | .
COc1ccc(CNC(=O)Cc2nn(C)c(=O)c3ccccc23)cc1 | 49.1* | 14.4 | 21.7 | 33.7* | 10.1 | 10.6 | 4.0 | 24.2 | GalR3 conf=28.6*;HEK-CNG parental=0.3
COc1ccc(CNC(=O)c2c(N)[nH]c(C(=O)c3ccccc3)c2-c2ccc3ccccc3c2)cc1OC | 6.9 | . | . | -7.1 | . | -21.4 | . | .
Cc1ccc(NC(=O)CNc2ccc(Cl)c(Cl)c2)cc1S(=O)(=O)N(C)C | 54.3* | 23.7 | 5.2 | 45.1* | 3.1 | -2.1 | -5.0 | 40.2* | GalR3 conf=89.7*;HEK-CNG parental=-1.3
CC(=O)N(Cc1cc2c(C)cc(C)cc2[nH]c1=O)C1CCCCC1 | 6.0 | 19.9 | 15.9 | -4.3 | -1.6 | -2.2 | . | .
CCOC(=O)N1CCN(C(=O)C[C@H]2C[C@@]3(C(=O)OC)C(=C[C@H](C4CCCC4)O[C@@H]3C)N(Cc3cccc4ccccc34)C2=O)CC1 | -0.3 | . | . | . | . | -1.5 | . | .
SMILES | NR2F2 inh | NCOA3 inh | LRH-1 inv ag | GalR3 antagonist | NCOA1 inh | SRC2 inh | VP16 Luc counter | NR2F2 inh conf | others
O=C(/C=C/c1cccc2ccccc12)c1ccncc1 | 39.5* | 20.5 | 20.9 | 3.5 | 3.6 | 27.5 | -12.4 | 19.3
COc1cc(C=C2CCCC(=Cc3ccc(OCC4CO4)c(OC)c3)C2=O)ccc1OCC1CO1 (stereo not drawn) | 68.5* | 31.4 | -20.1 | -4.2 | 26.9 | 11.6 | 25.2* | 69.5*
C[C@@H]1CNC(=O)c2c(C(=O)N3CCN(c4ccccc4)CC3)ncn21 | -9.3 | . | . | -6.4 | . | -3.8 | . | .
COc1ccc(-c2cnc3c(NC(C)=O)cc(-c4cccc(NS(C)(=O)=O)c4)cn23)cc1OC | 98.8* | 0.7 | 17.5 | 7.0 | -13.3 | -2.8 | -1.3 | -7.9
Cn1c(=O)n(C)c2cc([N+](=O)[O-])c(N3CCN(C(=O)c4ccccc4Br)CC3)cc21 | 27.6 | 13.2 | 15.3 | -5.6 | 14.4 | 3.5 | . | .
NC(=S)NN=C1c2cc(OCCN3CCOCC3)ccc2-c2ccc(OCCN3CCOCC3)cc21 | 68.3* | 55.0 | 75.1* | -10.4 | 72.5* | 33.5 | 9.7 | 80.2*
CCCCCCn1c(NCC)nc2c1c(=O)n(C)c(=O)n2C | 56.5* | 30.0 | 45.2 | 31.6* | 24.8 | 10.8 | 10.6 | 48.9* | GalR3 conf=76.6*;HEK-CNG parental=0.5
CC(C)(C)CN1CCN(Cc2nc(-c3ccc(F)cc3)cs2)CC1CCO (stereo not drawn) | 48.1* | 8.4 | 21.4 | 100.9* | 7.1 | 6.0 | 5.8 | 28.4 | GalR3 conf=108.8*;HEK-CNG parental=0.0
COc1ccc(S(=O)(=O)Nc2ccc(Cc3ccncc3)cc2)cc1OC | 28.9 | 19.8 | 5.7 | -9.2 | 7.0 | 21.9 | . | .
CCN(CC)c1ccc(C(=C2C=CC(=[N+](CC)CC)C=C2)c2ccc(N(CC)CC)cc2)cc1 | 83.4* | 78.7* | 95.8* | 32.5* | 67.3* | 16.2 | 57.0* | 79.6* | GalR3 conf=35.6*;HEK-CNG parental=-3.6
Cc1ccc(-c2nc3cc(N)ccc3o2)cc1Br | -13.6 | -117.7 | -63.6 | -7.2 | -125.6 | -22.1 | . | .
Cc1cc(/C=C2/SC(=S)N(c3cccc(Cl)c3)C2=O)c(C)n1-c1cccnc1 | 64.9* | 10.6 | 35.7 | 89.8* | 11.6 | 2.0 | -21.8 | 64.3* | GalR3 conf=15.1*;HEK-CNG parental=0.1
COc1ccc(CCN(Cc2cccs2)S(=O)(=O)c2ccc(S(=O)(=O)N3CCCCCC3)cc2)cc1OC | -0.4 | 5.0 | -1.7 | 0.1 | -5.8 | 1.2 | . | .
CCOc1cc(CNc2ccc3c(c2)OCCO3)cc(Br)c1OC | 51.4* | 47.4 | 62.1 | . | 47.7 | 48.4 | -27.3 | 38.1* | GalR3 conf=-0.4;HEK-CNG parental=1.1
CCOC(=O)Cn1c2c(c(=N)c3ccccc31)CCC2 | 9.6 | 4.0 | -13.4 | -2.6 | 11.4 | -1.9 | . | .
COc1ccc(OC(=O)C(C)N2C(=O)c3ccccc3C2=O)cc1 (stereo not drawn) | 20.8 | -5.1 | -6.3 | -8.8 | 12.8 | 7.8 | . | .
CCSc1nnc(Cn2c(=O)sc3ccccc32)n1C | -27.0 | 5.2 | -11.9 | . | -0.1 | -33.9 | . | . | GalR3 conf=1.9;HEK-CNG parental=-0.1
